The supplement of paper PMC3545927
The other results are listed elsewhere or left out. The hit rate among all sequences tested is not known here.

Molecular target: furin, P09958
Assay: furin cleavage Z-score vs untreated control; higher = more cleavage, active = 3.5 or more, inactive = 1 or less, 8 variable residues between constant flanks
Summary of the method: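 The cleavage Z-score is the log read count relative to furin-free reactions, lowess-adjusted and scaled by median absolute deviation. Counts came from sequencing DNA released from bead-bound 8-mer peptide–cDNA fusions after digestion with purified furin for 7.5, 15 or 30 min.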
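Also: purified furin at 1:10 enzyme:substrate in 50 mM HEPES pH 7.5.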

furin, P09958, sequence (P09958 whole entry): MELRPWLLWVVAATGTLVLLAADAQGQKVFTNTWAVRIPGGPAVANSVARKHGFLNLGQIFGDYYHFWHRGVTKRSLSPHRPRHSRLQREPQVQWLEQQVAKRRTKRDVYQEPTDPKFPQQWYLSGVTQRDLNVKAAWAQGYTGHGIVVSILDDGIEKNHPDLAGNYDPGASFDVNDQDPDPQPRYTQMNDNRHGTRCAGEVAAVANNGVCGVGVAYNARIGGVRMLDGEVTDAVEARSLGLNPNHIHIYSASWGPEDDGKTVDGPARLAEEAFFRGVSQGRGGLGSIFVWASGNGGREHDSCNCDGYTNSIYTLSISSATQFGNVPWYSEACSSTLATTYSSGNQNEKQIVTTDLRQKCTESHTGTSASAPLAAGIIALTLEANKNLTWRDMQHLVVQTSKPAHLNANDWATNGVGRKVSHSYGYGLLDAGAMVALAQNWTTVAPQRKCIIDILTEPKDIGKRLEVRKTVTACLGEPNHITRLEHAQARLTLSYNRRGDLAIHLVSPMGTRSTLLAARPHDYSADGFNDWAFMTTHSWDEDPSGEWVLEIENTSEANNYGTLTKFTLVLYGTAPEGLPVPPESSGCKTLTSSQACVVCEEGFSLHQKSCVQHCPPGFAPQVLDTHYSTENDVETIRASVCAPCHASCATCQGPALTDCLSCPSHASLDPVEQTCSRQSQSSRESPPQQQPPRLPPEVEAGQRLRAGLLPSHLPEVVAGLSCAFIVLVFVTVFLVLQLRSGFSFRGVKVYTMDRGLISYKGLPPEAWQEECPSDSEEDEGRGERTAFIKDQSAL

Sequence: CARLRREPGGAGNASASA [FS-2713]
- furin cleavage Z-score (7.5 min): -0.934 (inactive)
- furin cleavage Z-score (15 min): -0.299 (inactive)
- furin cleavage Z-score (30 min): -0.815 (inactive)

Sequence: CARDRRMMSQAGNASASA [FS-2653]
- furin cleavage Z-score (7.5 min): 0.37 (inactive)
- furin cleavage Z-score (15 min): 0.534 (inactive)
- furin cleavage Z-score (30 min): 0.367 (inactive)

Sequence: CARLRRAADHAGNASASA [FS-2712]
- furin cleavage Z-score (7.5 min): 8.97 (active)
- furin cleavage Z-score (15 min): 8.17 (active)
- furin cleavage Z-score (30 min): 7.64 (active)

Sequence: CARLRRVSHQAGNASASA [FS-1861]
- furin cleavage Z-score (7.5 min): -2.01 (inactive)
- furin cleavage Z-score (15 min): 0.557 (inactive)
- furin cleavage Z-score (30 min): 1.98

Sequence: CARLRRQKLSAGNASASA [FS-2576]
- furin cleavage Z-score (7.5 min): 0.0621 (inactive)
- furin cleavage Z-score (15 min): 0.201 (inactive)
- furin cleavage Z-score (30 min): -0.745 (inactive)

Sequence: CARLKRIISHAGNASASA [FS-2706]
- furin cleavage Z-score (7.5 min): 0.518 (inactive)
- furin cleavage Z-score (15 min): -1.37 (inactive)
- furin cleavage Z-score (30 min): -0.856 (inactive)

Sequence: CARLRRDTQQAGNASASA [FS-2494]
- furin cleavage Z-score (7.5 min): 8.34 (active)
- furin cleavage Z-score (15 min): 9.45 (active)
- furin cleavage Z-score (30 min): 7.24 (active)

Sequence: CARLRRRTSHAGNASASA [FS-2716]
- furin cleavage Z-score (7.5 min): 1.21
- furin cleavage Z-score (15 min): 1.27
- furin cleavage Z-score (30 min): 4.1 (active)

Sequence: CARLRRVVGQAGNASASA [FS-1747]
- furin cleavage Z-score (7.5 min): 0.978 (inactive)
- furin cleavage Z-score (15 min): -0.277 (inactive)
- furin cleavage Z-score (30 min): 1.66

Sequence: CARIRRRASQAGNASASA [FS-2032]
- furin cleavage Z-score (7.5 min): 3.16
- furin cleavage Z-score (15 min): 3.54 (active)
- furin cleavage Z-score (30 min): 4.94 (active)

Sequence: CAMEECSQHSAGNASASA [HC1777]
- furin cleavage Z-score (7.5 min): 2.1
- furin cleavage Z-score (15 min): 0.565 (inactive)
- furin cleavage Z-score (30 min): 0.168 (inactive)

Sequence: CAPPEELKFQAGNASASA [NG7]
- furin cleavage Z-score (7.5 min): -0.102 (inactive)
- furin cleavage Z-score (15 min): -1.12 (inactive)
- furin cleavage Z-score (30 min): 0.127 (inactive)

Sequence: CARANRIVNAAGNASASA [FS-2392]
- furin cleavage Z-score (7.5 min): 0.0348 (inactive)
- furin cleavage Z-score (15 min): -1.24 (inactive)
- furin cleavage Z-score (30 min): -1.84 (inactive)

Sequence: CATFWAKHMWAGNASASA [HC1040]
- furin cleavage Z-score (7.5 min): 0.313 (inactive)
- furin cleavage Z-score (15 min): -0.474 (inactive)
- furin cleavage Z-score (30 min): 0.00738 (inactive)

Sequence: CARLRRILEVAGNASASA [FS-2433]
- furin cleavage Z-score (7.5 min): -1.97 (inactive)
- furin cleavage Z-score (15 min): -0.173 (inactive)
- furin cleavage Z-score (30 min): 0.88 (inactive)

Sequence: CARLHRFDSQAGNASASA [FS-2569]
- furin cleavage Z-score (7.5 min): -0.521 (inactive)
- furin cleavage Z-score (15 min): 0.134 (inactive)
- furin cleavage Z-score (30 min): 0.911 (inactive)

Sequence: CARLRRTMLVAGNASASA [FS-2996]
- furin cleavage Z-score (7.5 min): 0.457 (inactive)
- furin cleavage Z-score (15 min): -0.166 (inactive)
- furin cleavage Z-score (30 min): 0.463 (inactive)

Sequence: CARLRRRASQAGNASASA [FS-2995]
- furin cleavage Z-score (7.5 min): 2.66
- furin cleavage Z-score (15 min): 4.61 (active)
- furin cleavage Z-score (30 min): 4.94 (active)

Sequence: CARLRRASWVAGNASASA [FS-3197]
- furin cleavage Z-score (7.5 min): 1.44
- furin cleavage Z-score (15 min): 1.96
- furin cleavage Z-score (30 min): 4.56 (active)

Sequence: CASAPPGDPPAGNASASA [HC1544]
- furin cleavage Z-score (7.5 min): -0.56 (inactive)
- furin cleavage Z-score (15 min): -0.28 (inactive)
- furin cleavage Z-score (30 min): -0.205 (inactive)

Sequence: CAQARRFRRSAGNASASA [FS-844]
- furin cleavage Z-score (7.5 min): 14.3 (active)
- furin cleavage Z-score (15 min): 14.1 (active)
- furin cleavage Z-score (30 min): 9.61 (active)

Sequence: CAALGLERRSAGNASASA [FS-1444]
- furin cleavage Z-score (7.5 min): -0.628 (inactive)
- furin cleavage Z-score (15 min): -0.614 (inactive)
- furin cleavage Z-score (30 min): 0.553 (inactive)

Sequence: CAAPRRPRRPAGNASASA [FS-116]
- furin cleavage Z-score (7.5 min): 0.169 (inactive)
- furin cleavage Z-score (15 min): 0.142 (inactive)
- furin cleavage Z-score (30 min): 0.528 (inactive)

Sequence: CAFVQRFRRSAGNASASA [FS-236]
- furin cleavage Z-score (7.5 min): 11.9 (active)
- furin cleavage Z-score (15 min): 11.2 (active)
- furin cleavage Z-score (30 min): 9.2 (active)

Sequence: CAAPRRFRRSAGNASASA [FS-399]
- furin cleavage Z-score (7.5 min): 9.1 (active)
- furin cleavage Z-score (15 min): 8.32 (active)
- furin cleavage Z-score (30 min): 8.51 (active)

Sequence: CAAPERERRSAGNASASA [FS-215]
- furin cleavage Z-score (7.5 min): 8.78 (active)
- furin cleavage Z-score (15 min): 11.7 (active)
- furin cleavage Z-score (30 min): 7.74 (active)

Sequence: CADEEVVTSTAGNASASA [HC2292]
- furin cleavage Z-score (7.5 min): 1.62
- furin cleavage Z-score (15 min): 0.883 (inactive)
- furin cleavage Z-score (30 min): 1.1

Sequence: CATTPCSGSPAGNASASA [HC1939]
- furin cleavage Z-score (7.5 min): 0.991 (inactive)
- furin cleavage Z-score (15 min): -1.49 (inactive)
- furin cleavage Z-score (30 min): 0.61 (inactive)

Sequence: CAEVSCHRPSAGNASASA [HC2357]
- furin cleavage Z-score (7.5 min): 0.821 (inactive)
- furin cleavage Z-score (15 min): 0.257 (inactive)
- furin cleavage Z-score (30 min): -0.805 (inactive)

Sequence: CAVVCCSMDYAGNASASA [HC2071]
- furin cleavage Z-score (7.5 min): -0.0968 (inactive)
- furin cleavage Z-score (15 min): 0.0602 (inactive)
- furin cleavage Z-score (30 min): -0.172 (inactive)

Sequence: CATTECSGSWAGNASASA [HC1872]
- furin cleavage Z-score (7.5 min): -0.691 (inactive)
- furin cleavage Z-score (15 min): -0.533 (inactive)
- furin cleavage Z-score (30 min): -0.721 (inactive)

Sequence: CANNHVYRRSAGNASASA [FS-834]
- furin cleavage Z-score (7.5 min): 2.73
- furin cleavage Z-score (15 min): 4.48 (active)
- furin cleavage Z-score (30 min): 3.35

Sequence: CAMEECSNHLAGNASASA [HC1741]
- furin cleavage Z-score (7.5 min): -0.217 (inactive)
- furin cleavage Z-score (15 min): 1.15
- furin cleavage Z-score (30 min): 0.956 (inactive)

Sequence: CAALARSHRDAGNASASA [FS-1183]
- furin cleavage Z-score (7.5 min): 3.5 (active)
- furin cleavage Z-score (15 min): 2.5
- furin cleavage Z-score (30 min): 3.98 (active)

Sequence: CAALIRKLRDAGNASASA [FS-1303]
- furin cleavage Z-score (7.5 min): 10.1 (active)
- furin cleavage Z-score (15 min): 10.2 (active)
- furin cleavage Z-score (30 min): 7.71 (active)

Sequence: CAACARKFRDAGNASASA [FS-1]
- furin cleavage Z-score (7.5 min): 0.95 (inactive)
- furin cleavage Z-score (15 min): -0.474 (inactive)
- furin cleavage Z-score (30 min): -0.446 (inactive)

Sequence: CAALARKMIGAGNASASA [HC622]
- furin cleavage Z-score (7.5 min): -0.391 (inactive)
- furin cleavage Z-score (15 min): -0.298 (inactive)
- furin cleavage Z-score (30 min): -0.269 (inactive)

Sequence: CAEMEVPCHRAGNASASA [HC2446]
- furin cleavage Z-score (7.5 min): 1.88
- furin cleavage Z-score (15 min): 3.24
- furin cleavage Z-score (30 min): 0.262 (inactive)

Sequence: CAGKARARRTAGNASASA [FS-782]
- furin cleavage Z-score (7.5 min): 7.77 (active)
- furin cleavage Z-score (15 min): 7.95 (active)
- furin cleavage Z-score (30 min): 6.06 (active)

Sequence: CAAPTRARRTAGNASASA [FS-1111]
- furin cleavage Z-score (7.5 min): 9.32 (active)
- furin cleavage Z-score (15 min): 8.24 (active)
- furin cleavage Z-score (30 min): 6.87 (active)

Sequence: CAELTPAETTAGNASASA [HC925]
- furin cleavage Z-score (7.5 min): -0.725 (inactive)
- furin cleavage Z-score (15 min): 0.302 (inactive)
- furin cleavage Z-score (30 min): -0.347 (inactive)

Sequence: CAKPTLHGPTAGNASASA [HC968]
- furin cleavage Z-score (7.5 min): 0.718 (inactive)
- furin cleavage Z-score (15 min): 0.412 (inactive)
- furin cleavage Z-score (30 min): -0.00703 (inactive)

Sequence: CAVLVLNPSVAGNASASA [HC786]
- furin cleavage Z-score (7.5 min): 1.78
- furin cleavage Z-score (15 min): -1.12 (inactive)
- furin cleavage Z-score (30 min): 0.0915 (inactive)

Sequence: CAEVVTQTWVAGNASASA [HC159]
- furin cleavage Z-score (7.5 min): -0.939 (inactive)
- furin cleavage Z-score (15 min): 1.5
- furin cleavage Z-score (30 min): 1.45

Sequence: CAMEETSQHLAGNASASA [HC16]
- furin cleavage Z-score (7.5 min): 0.191 (inactive)
- furin cleavage Z-score (15 min): 1.87
- furin cleavage Z-score (30 min): 1.08
